# Measurements published in PubChem BioAssay (NCI).
# Values joined by “and” are separate entries in the source; they are usually repeats but may differ in a detail not shown here. Equal entries are not always repeated. Compounds without any hit were thinned out: in the full panel of roughly 83,000, 20% have a hit.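 Method: cells in 96-well plates; compound added at one concentration; 48 h incubation; percent growth measured; values under 10 scored active.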 Active and inactive are the calls of the source.
# System: MDA-MB-468 breast
# Assay: NCI-60 one-dose screen, 48 h (100 = growth as untreated, 0 = no growth, -100 = all killed)
# Conditions: 10 µM unless noted
row,SMILES,growth
1,Fc1ccc([I+]c2ccc(F)cc2)cc1,30% (inactive)
2,C#CCOc1cccc(-c2nc(N)nc(Nc3ccccc3SSc3ccccc3Nc3nc(N)nc(-c4cccc(OCC#C)c4)n3)n2)c1,73% (inactive)
3,Cc1cc2nc(C(Cl)Cl)nc(-c3ccccc3)n2n1,-20.7% (active)
4,O=C1NCCS(=O)(=O)/C1=C\C=C\c1cccc(C(F)(F)F)c1,17.9% (inactive)
5,CC(C)(C)[C@H](OCc1cn([C@H]2C[C@@H](O)[C@@H](CO)O2)c(=O)[nH]c1=O)c1ccc(C#Cc2ccccc2)cc1[N+](=O)[O-],68.2% (inactive)
6,O=C(/C=C/c1cn(-c2ccccc2)nc1-c1ccc([N+](=O)[O-])cc1)c1ccc(Cl)cc1,39.5% (inactive)
7,O=C(CCN1C(=O)/C(=C/c2ccc(O)cc2)SC1=S)Nc1ccc(Cl)cc1,95.3% (inactive)
8,C=CCn1c(SCC(=O)Nc2ccc(C(=O)/C=C/c3ccc(Cl)cc3)cc2)nnc1-c1ccc(Cl)cc1,89% (inactive)
9,COc1ccc(/C(=C\c2cc(OC)c(OC)c(OC)c2)C(=O)N2CCNCC2)cc1,94.3% (inactive)
10,COc1nc(Nc2cccc(C(F)(F)F)c2)nc(OC)n1,112% (inactive)
11,Cc1ccc(S(=O)(=O)Nc2ccc3cc([N+](=O)[O-])ccc3c2[N+](=O)[O-])cc1,54% (inactive) and 88.5% (inactive)
12,CCOC(=O)C1=CCC(n2cc(F)c(=O)[nH]c2=O)O1 (stereo not given),134% (inactive)
13,Fc1ccc(CNc2cccc3[nH]c(C(F)(F)F)nc23)cc1,99.7% (inactive)
14,Cc1cc(CO)c(O)c(CO)c1,106% (inactive)
15,Cc1nccc2c3ccc(OCc4cn(-c5ccc(Cl)cc5)nn4)cc3n(CC(C)C)c12,-1.72% (active)
16,O=C(c1ccccc1)[C@H]1[C@@H]2CCCN2[C@]2(C(=O)Nc3ccc(F)cc32)[C@]12C(=O)Nc1ccccc12,96.2% (inactive)
17,Cn1c(=O)c(F)c(Nc2ccc(I)cc2F)c2c(=O)n(C[C@@H](O)CO)cnc21,77.9% (inactive)
18,COC12C=C/C(=C(/C(=O)OCCSc3ccnn3C)C(=O)CCCCCCCCC3(OC)C=C/C(=C(/C(=O)OCCSc4ccnn4C)C(=O)CCCCCCCC1)O3)O2,-6.23% (active)

row,SMILES,growth
1,CC1=C(C(=O)Nc2nc(-c3ccc(Cl)cc3)cs2)[C@H](c2ccc(O)cc2)NC(=O)N1,95% (inactive)
2,O=c1oc2ccc(Br)cc2c(=O)n1-c1ccc(F)cc1F,-2.96% (active)
3,Cc1nn(-c2ccc([N+](=O)[O-])cc2)c2ncnc(N/N=C/c3ccccc3O)c12,-16.6% (active)
4,CS(=O)(=O)N(c1cc(-c2ccc3ncnc(Nc4ccc(F)c(Cl)c4)c3c2)cnc1Cl)S(C)(=O)=O,-19.6% (active)
5,CC1=C(/C=C/C(C)=C/C=C/C(C)=C/CO)C(C)(C)CCC1,103% (inactive)
6,CCN1CCN(c2cc(C)nc(N(CCNc3ccnc4cc(Cl)ccc34)Cc3ccc4c(c3)OCO4)n2)CC1,-67.6% (active)
7,CS(=O)(=O)c1ccc(-c2nn(-c3ccccc3)cc2/C=C/C(=O)c2ccc(Br)cc2)cc1,91.4% (inactive)
8,O=C1CCn2c1c(O)c1ccccc1c2=O,105% (inactive)
9,COc1ccc(-c2nc3c(c(=O)n2C(C)=O)C(c2ccc(Cl)cc2)c2sc4c(Cl)cccc4c2O3)cc1 (stereo not given),5.77% (active)
10,O=C1C[C@@H](c2ccccc2)Oc2c(Cc3ccccc3O)c(O)c(Cc3cc(Cc4cc(Cc5ccccc5O)ccc4O)ccc3O)c(O)c21,101% (inactive)
11,CO[C@H](C(=O)N[C@@H](CCCCNC(=O)OCc1ccccc1)C(=O)OC(C)(C)C)[C@@H]1Cc2cc3cc(OC4CC(OC5CC(O)C(O)C(C)O5)C(O)C(C)O4)c(C)c(O)c3c(O)c2C(=O)[C@H]1OC1CC(OC2CC(OC3CC(C)(O)C(O)C(C)O3)C(O)C(C)O2)C(O)C(C)O1 (stereo not given in full),-37.5% (active)
12,COc1cc(NC(C)CN(CC(C)C)C(C)C)c2ncccc2c1 (stereo not given),-15.4% (active)
13,Cc1nc2cc(Nc3nc(NCCO)nc(Nc4ccc(F)cc4)n3)ccc2n1Cc1ccccc1,99.2% (inactive)
14,CC(/C=N/NC(N)=S)Cc1ccc(C(C)C)cc1 (stereo not given),42.1% (inactive)
15,Cc1cccc2cc(/C=C/C(=O)/C=C/c3ccc(Cl)cc3)c(=O)[nH]c12,61.7% (inactive)
16,CC(C)Sc1nc(NN)c(C#N)c(-c2ccccc2)n1,113% (inactive)
17,Cc1ccc(NCCN(C)CC(C)O)c2c(=O)c3ccccc3sc12 (stereo not given),13.5% (inactive)
